In PubChem BioAssay (Tox21):
Records with an inconclusive call do not appear. The source made the active and inactive calls. Unless noted, calls come from the whole dose curve; as a rule, active = well fitted curve in the direction sought with a large enough effect in the repeat runs; inconclusive = weak or mixed curves; inactive = no such curve, though single readings can be large; an effect the other way counts as inactive or inconclusive.

How the values were obtained:
[1] = molecular target: Progesterone receptor (Homo sapiens) (UniProt P06401); test: qHTS assay to identify small molecule agonists of the progesterone receptor (PR) signaling pathway (AID 1346784; calls by dose curve; note: nearly all actives have a fitted effect of over 30% in size; note: potency is the fitted concentration of half-maximal effect)
Outline: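 PR-UAS-bla HEK 293T cells (beta-lactamase reporter under UAS) in 2% charcoal-stripped FBS, dosed with 23 nL compound after 6 hr, incubated 16hr at 37C. LiveBLAzer B/G FRET substrate added, fluorescence read after 2 hours.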

[2] = qHTS assay to identify small molecule agonists of the progesterone receptor (PR) signaling pathway - cell viability counter screen (AID 1346799; calls by dose curve; note: nearly all actives have a fitted effect of over 45% in size; note: potency is the fitted concentration of half-maximal effect)
Outline: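 Counter screen in the PR-UAS-bla HEK293T wells (2% charcoal-stripped FBS, 16 h compound exposure at 37 C) after the bla read. CellTiter-Glo added, 30 min at room temperature, luminescence read as cell viability.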

[3] = qHTS assay to identify small molecule antagonists of the TGF-beta/Smad signaling pathway - cell viability counter screen (AID 1346824); note: nearly all actives have a fitted effect of over 50% in size
Outline: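 SBE-bla HEK 293T cells were plated overnight at 37 C, then given compounds in DMSO plus TGF-beta1 (added as 0.25 ng/mL solution) for 5 hr. After the bla read, CellTiter-Glo was added to the same wells and luminescence read after 30 min at room temperature.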

[4] = qHTS assay to identify small molecule agonists of the TGF-beta/Smad signaling pathway - cell viability counter screen (AID 1346829); note: top concentration of the series differs between compounds; nearly all actives have a fitted effect of over 45% in size
Outline: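 Compound-treated SBE-bla HEK 293T cells (5 hr, 37 C) were assessed for viability with CellTiter-Glo in parallel with the reporter read.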

[5] = qHTS assay to identify small molecule agonists of the TGF-beta/Smad signaling pathway (AID 1346859; active = well fitted activation curve with a large enough effect in the signal ratio in the repeat runs, not every such curve was filed as active; the % refers to the signal ratio; note: series mostly up to about 77 µM)
Outline: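 SBE-bla HEK293T cells plated overnight, then compound exposure for 5 h at 37 C. Beta-lactamase reporter read with LiveBLAzer B/G FRET substrate after 2 h at room temperature, fluorescence at 405 nm excitation, 460/530 nm emission.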

[6] = Human pregnane X receptor (PXR) small molecule agonists, qHTS cell viability counter screen (AID 1346977); note: nearly all actives have a fitted effect of over 50% in size; note: potency is the fitted concentration of half-maximal effect
Outline: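 PXR-Luc HepG2 cells (2,000/well, 5% charcoal-stripped FBS) preincubated 5 hr, then exposed to compounds 24 hr at 37 C. Viability read in the same wells by CellTiter-Fluor fluorescence, reagent added at 23 hr, 1 hr incubation.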

[7] = qHTS assay to identify small molecule antagonists of the progesterone receptor (PR) signaling pathway - cell viability counter screen (AID 1346798); note: nearly all actives have a fitted effect of over 50% in size; note: potency is the fitted concentration of half-maximal effect
Outline: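 PR-UAS-bla HEK293T cells, 3,000/well in 2% charcoal-stripped FBS medium, dosed with compounds plus R5020 agonist and incubated 16 h at 37C. Viability then measured in the same wells by CellTiter-Glo luminescence after 30 min at RT.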

[8] = molecular target: Thyrotropin-releasing hormone receptor (Homo sapiens) (UniProt P34981); test: qHTS assay to identify small molecule antagonists of the thyrotropin-releasing hormone receptor (TRHR) signaling pathway (AID 1346877; active = well fitted inhibition curve with a large enough effect in the repeat runs, not every such curve was filed as active; note: series mostly up to about 51 µM)
Outline: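 Intracellular calcium fluorescence, read kinetically every second over 3 min, reports TRH-evoked signalling in HEK293 cells carrying TRHR. Test compounds were added 5 min ahead of a 1 nM TRH challenge.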

[9] = molecular target: Thyrotropin-releasing hormone receptor (Homo sapiens) (UniProt P34981); test: qHTS assay to identify small molecule agonists of the thyrotropin-releasing hormone receptor (TRHR) signaling pathway (AID 1346891; calls by dose curve; note: series mostly up to about 58 µM)
Outline: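 HEK293 cells expressing TRHR plated 18 h at 37 C/5% CO2, calcium dye-loaded 2 h at 37 C, then compound added (agonist mode); kinetic calcium fluorescence read 3 min at 1 s intervals; 15 concentrations in triplicate.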

[10] = molecular target: Progesterone receptor (Homo sapiens) (UniProt P06401); test: qHTS assay to identify small molecule antagonists of the progesterone receptor (PR) signaling pathway (AID 1346795; active = well fitted inhibition curve with a large enough effect in the signal ratio in the repeat runs, not every such curve was filed as active; the % refers to the signal ratio; note: potency is the fitted concentration of half-maximal effect)
Outline: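 PR-UAS-bla HEK293T cells with beta-lactamase reporter under UAS control, in 2% charcoal-stripped FBS, treated with compounds plus 1 nM promegestone (R5020, final) for 16 hr at 37C. Read-out: FRET beta-lactamase substrate fluorescence after 2 hr at room temperature.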

Measured: Potency

Chain of Thyrotropin-releasing hormone receptor (Homo sapiens) (P34981 whole entry, looked up): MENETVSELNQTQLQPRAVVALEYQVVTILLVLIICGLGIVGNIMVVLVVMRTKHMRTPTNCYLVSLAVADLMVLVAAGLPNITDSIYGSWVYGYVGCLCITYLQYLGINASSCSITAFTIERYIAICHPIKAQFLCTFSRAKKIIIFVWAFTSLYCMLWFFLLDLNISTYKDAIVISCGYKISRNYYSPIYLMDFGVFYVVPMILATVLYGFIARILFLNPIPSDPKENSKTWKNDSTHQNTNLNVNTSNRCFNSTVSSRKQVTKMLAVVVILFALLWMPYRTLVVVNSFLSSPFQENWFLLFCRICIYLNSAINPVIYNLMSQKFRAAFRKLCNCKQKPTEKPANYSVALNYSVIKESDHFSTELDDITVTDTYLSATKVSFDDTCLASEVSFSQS
Chain of Progesterone receptor (Homo sapiens) (P06401 whole entry, looked up): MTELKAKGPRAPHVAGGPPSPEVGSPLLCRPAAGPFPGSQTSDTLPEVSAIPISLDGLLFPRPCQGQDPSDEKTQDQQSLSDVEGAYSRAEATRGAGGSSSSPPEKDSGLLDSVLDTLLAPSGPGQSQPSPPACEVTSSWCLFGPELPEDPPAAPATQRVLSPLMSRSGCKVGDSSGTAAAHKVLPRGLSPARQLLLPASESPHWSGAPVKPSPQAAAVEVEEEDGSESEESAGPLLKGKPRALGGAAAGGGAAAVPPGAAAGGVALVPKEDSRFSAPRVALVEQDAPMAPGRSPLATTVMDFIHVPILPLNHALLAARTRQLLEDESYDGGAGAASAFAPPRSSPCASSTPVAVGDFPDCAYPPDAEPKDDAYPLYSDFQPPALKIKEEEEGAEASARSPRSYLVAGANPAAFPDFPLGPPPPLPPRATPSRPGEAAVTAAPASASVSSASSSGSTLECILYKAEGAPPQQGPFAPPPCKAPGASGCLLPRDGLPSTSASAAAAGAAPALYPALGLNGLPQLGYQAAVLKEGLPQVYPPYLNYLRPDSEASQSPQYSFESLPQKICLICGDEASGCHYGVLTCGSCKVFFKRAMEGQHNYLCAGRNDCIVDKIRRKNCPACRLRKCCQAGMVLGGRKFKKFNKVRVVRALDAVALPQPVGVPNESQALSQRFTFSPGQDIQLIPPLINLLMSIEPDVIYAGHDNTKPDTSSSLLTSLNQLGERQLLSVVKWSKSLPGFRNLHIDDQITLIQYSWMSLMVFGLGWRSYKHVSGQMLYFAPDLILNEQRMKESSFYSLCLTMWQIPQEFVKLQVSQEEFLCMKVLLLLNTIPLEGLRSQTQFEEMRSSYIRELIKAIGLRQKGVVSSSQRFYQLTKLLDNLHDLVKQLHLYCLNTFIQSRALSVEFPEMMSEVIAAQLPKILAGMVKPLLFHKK

CC(=O)C(C)=O
inactive: [1] | [2] | [3] | [4] | [5] | [6]

C1CCCCC1
inactive: [7] | [3] | [4] | [8] | [9] | [6]

CC(=O)OCCC(C)CC(C)(C)C (stereo unspecified)
inactive: [1] | [3] | [4] | [6]

Nc1nc2ccc(OC(F)(F)F)cc2s1
inactive: [1] | [2] | [3] | [5] | [6]

COc1ccc(-c2cc(=S)ss2)cc1
active: [7] 15 µM
not listed: [1] | [2] | [10]
inactive: all other assays above

CCCCCCCC/C=C\CCCCCCCC(=O)OCCO
not listed: [1] | [4] | [5]
inactive: all other assays above

Cc1ccc2c(c1[N+](=O)[O-])C(=O)c1ccccc1C2=O
inactive: [10] | [7] | [2] | [4] | [5]
active: [6] 3.78 µM

COc1ccc(-c2cc(C(F)F)nn2-c2ccc(S(N)(=O)=O)cc2)cc1F
inactive: [1] | [3] | [8] | [9] | [6]

O[C@@H](CNC[C@H](O)[C@H]1CCc2cc(F)ccc2O1)[C@@H]1CCc2cc(F)ccc2O1
active: [10] 26.6 µM | [7] 29.8 µM | [2] 29.8 µM | [6] 29.8 µM
inactive: [3] | [4] | [5]

O=S(=O)(O)CO
not listed: [1] | [2] | [7]
inactive: all other assays above

O=C(O)CCC(=O)c1ccc(-c2ccccc2)cc1
inactive: [1] | [2] | [3] | [4] | [6]

CCN(CC)C(=O)/C(C#N)=C/c1cc(O)c(O)c([N+](=O)[O-])c1
inactive: [10] | [3] | [4] | [8] | [9]

C[C@@H]1[C@H](O)[C@@H](C)/C=C/C=C\C=C\C=C\C=C\C=C\C=C\[C@H](O[C@@H]2O[C@H](C)[C@@H](O)[C@H](N)[C@@H]2O)C[C@@H]2O[C@](O)(C[C@@H](O)C[C@@H](O)[C@H](O)CC[C@@H](O)C[C@@H](O)CC(=O)O[C@H]1C)C[C@H](O)[C@H]2C(=O)O (stereo in doubt)
inactive: [1] | [3]

CCCCCCCCCCCSCC(=O)O
active: [2] 21.7 µM
not listed: [1] | [10]
inactive: all other assays above

O=C(O)CN1C(=O)c2cccc3cccc(c23)C1=O
not listed: [1] | [10]
inactive: all other assays above

COC(=O)Nc1nc2ccc(C(=O)C3CC3)cc2[nH]1
inactive: [1] | [3] | [4] | [5] | [6]

O=C(/C=C/c1ccc([N+](=O)[O-])cc1)c1ccccc1
inactive: [1] | [2] | [3]
active: [6] 61.3 µM

CO[C@@H]1[C@@H](OC)[C@H](C)[C@@](O)(CC(=O)O)O[C@H]1[C@H](C)[C@H]1O[C@@]2(CC[C@@](C)([C@H]3CC[C@@](C)([C@@H]4O[C@@H]([C@H]5O[C@](C)(O)[C@H](C)C[C@@H]5C)C[C@@H]4OC4C[C@H](OC)[C@@H](OC)[C@H](C)O4)O3)O2)C[C@H](O)[C@H]1C (stereo partly specified)
active: [10] 10.6 µM | [6] 3.35 µM
inactive: [3] | [4] | [5] | [8] | [9]

CC(C)C(O)C(C)(C)CO (stereo unspecified)
not listed: [1] | [2] | [10]
inactive: all other assays above

Nc1nc(-c2ccc([N+](=O)[O-])cc2)cs1
not listed: [1] | [10]
inactive: all other assays above

CC(=O)C(=O)CC(C)C
not listed: [2] | [7] | [10]
inactive: all other assays above

O=C1NC(=O)c2cccc3cccc1c23
not listed: [1] | [10]
inactive: all other assays above

CCCCCCCC(=O)Oc1c(Br)cc(C#N)cc1Br
not listed: [2] | [7] | [10]
inactive: all other assays above

COc1ccc2nc(S(=O)Cc3ncc(C)c(OC)c3C)[nH]c2c1 (stereo unspecified)
inactive: [1] | [3] | [4] | [8] | [9] | [6]

Nc1cccc2c(N)cccc12
active: [1] 1.93 µM | [6] 5.45 µM
inactive: [3] | [4] | [5]

Cc1ccc2nc(N)[nH]c(=O)c2c1Sc1ccncc1
not listed: [2] | [7] | [10]
inactive: all other assays above

COc1cc(S(=O)(=O)Nc2ccccc2)c(OC)cc1N
not listed: [1] | [2]
inactive: all other assays above

COC(=O)C1=C(C)NC(C)=C(C(=O)OC(C)(C)CN(C)CCC(c2ccccc2)c2ccccc2)C1c1cccc([N+](=O)[O-])c1 (stereo unspecified)
active: [10] 6.68 µM
inactive: [3] | [5] | [8] | [9]

Nc1ccc(NC(=O)c2ccc(N)cc2)cc1
not listed: [1] | [2]
inactive: all other assays above

COc1cc(NCc2ccc3nc(N)nc(N)c3c2C)cc(OC)c1OC
inactive: [1] | [2] | [5] | [8] | [9]

CC(C)OC(=O)c1ccccc1C(=O)OC(C)C
active: [7] 61.1 µM
inactive: [3] | [5] | [8] | [9] | [6]
